Compounds without any hit were thinned out: in the full panel of roughly 79,000, 15% have a hit. A number with no mark means an inactive call. Activity calls are given as the source filed them. Cut-off read from the data, not from the text of the source: active = growth inhibition above about 70%; inactive = the rest.

The test in a line: NCI Yeast Anticancer Drug Screen. Data for the rad18 strain (AID 177). Particulars: S. cerevisiae rad18 mutant growth inhibition, active compounds read high. As to the method: Growth inhibition of yeast strains with defined genetic alterations is measured as a screen for potential anti-cancer activity. Selected strains with alterations in DNA damage repair or cell cycle control were exposed to compounds and growth inhibition was measured relative to vehicle treated controls. The strain used in this assay is rad18

In the case of `NC(=O)C(=O)NNc1ccccc1`, the growth inhibition runs as follows: (at 1.2 µM) 6%; (at 3.7 µM) 17%; (at 11.0 µM) 65%; (at 33.0 µM) 92% (active); (at 100.0 µM) 97% (active).
For `O=[N+]([O-])/C=C/c1cc(Cl)c(/C=C/[N+](=O)[O-])cc1Cl` the same measures were 19%, 51%, 78% (active), 95% (active) and 89% (active).
For `O=[N+]([O-])c1ccc(N/N=C/Cc2ccccc2)c([N+](=O)[O-])c1` the same measures were -2%, 3%, 11%, 17% and 21%.
The like results for `COc1ccc(/C=C/C(=O)c2ccccc2)cc1OC` were, in that order, -12%, -20%, -8%, 72% (active) and 95% (active).
Regarding `CCCCOCn1c(=O)[nH]c(=O)c2cc(Br)ccc21`, the growth inhibition (at 1.2 µM) was -19%; the growth inhibition (at 3.7 µM) was -5%; the growth inhibition (at 11.0 µM) is -1%; the growth inhibition (at 33.0 µM) was 9%; the growth inhibition (at 100.0 µM) is 38%.
The like results for `O=C1Nc2ccc(Br)cc2C1=Nc1ccc2c(c1)OCO2` were, in that order, -36%, -34%, -42%, -44% and -29%.
For `CC(=O)ON=C1C=CC(=C(C#N)c2ccc(Cl)cc2)C=C1` the same measures were 2%, 1%, 2%, 19% and 67%.
The like results for `Nc1nc(N)c2nc(CNc3ccc(C(=O)NC(CCC(=O)O)C(=O)O)cc3F)cnc2n1` (stereo not given) were, in that order, 20%, 19%, 35%, 72% (active) and 80% (active).

Source of the values: PubChem BioAssay (NCI).
